Measured values as given in PubChem BioAssay (NCATS).
Records with an inconclusive call do not appear. The source made the active and inactive calls. Calls come from the whole dose curve; as a rule, active = well fitted cell-killing curve with a large enough effect; inconclusive = small, poorly fitted or top-dose-only effect, or effect the other way; inactive = flat fitted curve, though single readings scatter.

Tested on: SKOV3
Test: Primary qHTS to identify gynecologic anti-cancer compounds using libraries of approved drugs and bioactive compounds (AID 1345084); note: nearly all actives have a fitted effect of over 55% in size
Conditions: Gynecologic cancer cell panel viability, ATPlite luminescence, 48 h; series mostly up to 57.5 µM; activity change, negative = cytotoxicity: at the top concentration
Method in brief: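 Luminescence from the ATPlite ATP-monitoring reagent indicates viable cell number; lower signal means cytotoxicity. Cells received compound 16 h after seeding and were exposed for 48 h across five concentrations.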
% is set by controls: 0 for no effect and ±100 for the full control effect.

| SMILES | activity change, negative = cytotoxicity |
| --- | --- |
| CCCCc1ccc(NS(=O)(=O)c2ccc(F)cc2)cc1 | 8.71% (inactive) |
| CC[C@@H]1C[C@]1(NC(=O)[C@@H]1C[C@@H]2CN1C(=O)[C@H](C(C)(C)C)NC(=O)OCC(C)(C)CCCCc1cccc3c1CN(C3)C(=O)O2)C(=O)NS(=O)(=O)C1CC1 | -19.5% (inactive) |
| COc1ccccc1OCCN1CC(COc2cccc3[nH]c4ccccc4c23)OCC1=O (centres undefined) | 3.78% (inactive) |
| CN(C)N(C)C(=O)[C@@]1(Cc2ccccc2)CCCN(C(=O)[C@@H](Cc2c[nH]c3ccccc23)NC(=O)C(C)(C)N)C1 | -2.15% (inactive) |
| C[C@@H](NC(=O)c1ccc(C#Cc2cccc(F)c2)cn1)C(C)(C)O | 12.4% (inactive) |
| COc1cc2c(cc1O)C1(Cc3ccc4c(c3C1O)OCO4)[N+](C)([O-])CC2 (centres undefined) | 4.14% [at 38.5 µM] (inactive) |
| C/C=C(\C)C(=O)O[C@H]1C[C@](C)(O)[C@H]2CC=C(C)[C@H]2[C@@H]2OC(=O)[C@H](C)[C@H]21 | -6.56% [at 38.5 µM] (inactive) |
| CCNC1(C(N)=O)CCN(c2ncnc3c2nc(-c2ccccc2Cl)n3-c2ccc(Cl)cc2)CC1 | 9.35% (inactive) |
| COc1ccccc1N1CCN(CC[C@@](C)(C(=O)C2CCCCC2)c2ccccc2)CC1 | -24.1% (inactive) |
| CC(C)(C)c1ccc(C(=O)Nc2cn3cc(-n4ccnc4)ccc3n2)cc1 | -31.5% (inactive) |
| COc1cc(CN(CCN)C(=O)c2cccs2)ccc1OCc1ccccc1 | -1.1% (inactive) |
| CCN(CCNC(=O)Nc1ccccc1Br)c1cccc(C)c1 | 11.8% (inactive) |
| CCCCOc1ccc(S(=O)(=O)n2c(C)nc3ccccc32)cc1 | -14.5% [at 25.3 µM] (inactive) |
| CCN(c1cc(-c2ccc(CN3CCOCC3)cc2)cc(C(=O)NCc2c(C)cc(C)[nH]c2=O)c1C)C1CCOCC1 | -11.5% (inactive) |
| C=C1CC[C@@H](O)[C@]2(C)CC[C@H]3C(=C)C(=O)O[C@@H]3[C@@H]12 | 14.2% (inactive) |
| CN[C@@H]1[C@H](O[C@H]2[C@H](O[C@@H]3[C@@H](O)[C@H](O)[C@@H](N=C(N)N)[C@H](O)[C@H]3N=C(N)N)O[C@@H](C)[C@]2(O)CO)O[C@@H](CO)[C@H](O)[C@H]1O | 0.733% (inactive) |
| Cc1cc(C)c(S(=O)(=O)n2cc(C)cc2C)c(C)c1 | 0.83% (inactive) |
| Cc1cn2c(n1)Cc1ccc(Cl)cc1C(c1ccc(N)cc1)=N2 | -13.1% (inactive) |
| COc1c(C(C)C)c(O)c(O)c2c1C(OC)[C@H]1OC(=O)[C@@]23CCCC(C)(C)[C@H]13 (some centres undefined) | 9.61% [at 38.5 µM] (inactive) |
| CC(=O)OC[C@]12[C@H](OC(C)=O)[C@H](OC(=O)c3ccccc3)[C@@H]3[C@@H](OC(C)=O)[C@]1(OC3(C)C)[C@H](C)C[C@H](OC(C)=O)[C@@H]2OC(=O)c1ccccc1 | -1.07% [at 25.3 µM] (inactive) |

| SMILES | activity change, negative = cytotoxicity |
| --- | --- |
| C=C1CCN([C@H](C)[C@](O)(Cn2cncn2)c2ccc(F)cc2F)CC1 | 11.9% (inactive) |
| COc1cccc(CN(C(=O)CC(C)(C)C)[C@H]2C[C@H](C(=O)N3CCNCC3)N(Cc3ccc4c(c3)OCO4)C2)c1 | -7.77% (inactive) |
| CC(=O)OC1C(O)CC2(C)C(CCC3(C)C2CC=C2C4C5(CCC(CO[C@@H]6O[C@H](CO)[C@@H](O)[C@H](O)[C@H]6O)(OC5=O)C4(C)O)C(O)CC23C)C1(C)C (some centres undefined) | -0.491% [at 25.3 µM] (inactive) |
| COc1ccc(-c2cnc3c(-c4cccc5ncccc45)cnn3c2)cc1 | -26.2% (inactive) |
| O=S(=O)(c1ccccc1)N(CC(F)(F)F)c1ccc(C(O)(C(F)(F)F)C(F)(F)F)cc1 | -8.28% (inactive) |
| CC(C)C(C)C(O)C1CC23CC(=O)C4(O)C(=C2CCC3C1C)C=CC1(O)CC(O)CCC14C (centres undefined) | 14.4% [at 25.3 µM] (inactive) |
| CN(C)c1ccnc2sc3c(=O)n(N4CCCCCC4)cnc3c12 | 2.91% (inactive) |
| CN1CCN(c2ccc(-c3cccc(CN4CCOCC4)c3)cc2NC(=O)c2c[nH]c(=O)cc2C(F)(F)F)CC1 | 4.98% [at 38.5 µM] (inactive) |
| C[C@@H]1O[C@@H](O[C@H]2[C@@H](OC(=O)[C@]34CCC(C)(C)CC3C3=CCC5[C@@]6(C)C[C@H](O)[C@H](O[C@@H]7O[C@H](CO)[C@@H](O)[C@H](O)[C@H]7O[C@@H]7OC[C@@H](O)[C@H](O)[C@H]7O)[C@@](C)(C(=O)O)C6CC[C@@]5(C)[C@]3(C)CC4)OC[C@H](O)[C@@H]2O)[C@H](O)[C@H](O)[C@H]1O[C@@H]1OC[C@@H](O)[C@H](O)[C@H]1O (some centres undefined) | -18.3% [at 6.55 µM] (inactive) |
| CC1(C)CCCC2(C)C1C(OC(=O)/C=C/C=C/C=O)C=C1COC(=O)C12O (centres undefined) | -10.1% [at 25.3 µM] (inactive) |
| CC(=O)O[C@]1(C(C)=O)CC[C@H]2[C@@H]3CCC4=CC(=O)CCC4=C3[C@@H](c3ccc(N(C)C)cc3)C[C@@]21C | 8.73% (inactive) |
| O=C(NCCO)c1cccc(-c2cc(Nc3ccc(OC(F)(F)F)cc3)ncn2)c1 | -4.52% (inactive) |
| CN1CCc2cc3c(cc2C(=O)Cc2cc4c(cc2C1)OCO4)OCO3 | -7.1% [at 38.5 µM] (inactive) |
| C=C(C)C(=O)O[C@H]1/C(C=O)=C\CC/C(CO)=C/[C@H]2OC(=O)C(=C)[C@@H]2[C@@H]1OC | -6.93% [at 38.5 µM] (inactive) |
| O=C(CSc1nc2ccccc2c(=O)n1-c1ccccc1)Nc1ccc2c(c1)CCC2 | 1.42% (inactive) |
| CC1=C2C[C@@]3(C)C(CCC[C@@H]3C)C(O)C2OC1=O (some centres undefined) | -1.84% (inactive) |
| C=C1/C(=C/C=C2\CCC[C@]3(C)[C@@H]([C@@H](C)OCCC(O)(CC)CC)CC[C@@H]23)C[C@@H](O)C[C@@H]1O | -11.2% (inactive) |
| CC(C)(C)C1CCN(C(=O)n2ncc(C(O)(c3ccccc3)c3ccccc3)n2)CC1 | -18.8% (inactive) |
| CC(=O)C1=C(O)C=C2Oc3c(C(C)=O)c(O)c(C)c(O)c3[C@]2(C)C1=O | 25.7% (inactive) |
